# Source: PubChem BioAssay
# For part of these data: Results with a measured potency or affinity are listed apart. The source made the active and inactive calls.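 Rule for the calls, unless noted: active = membrane potential signal rise above negative control mean plus 3 SD in both duplicates, also active in the earlier TRPC4 screen; inactive = the rest.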
# Columns and labels:
# [1] = test system: TRPC4 beta (transient receptor potential cation channel C4), mouse; assay: activators of mouse TRPC4 channel, confirmation, cell-based, Fluo4 calcium, HEK293 TRPC4beta/mu-opioid, duplicates, 10 µM (AID 2426;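 active = fluorescence ratio normalized to control raised more than 50% in primary screen plus both repeat runs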;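 for activation: percent rise of integrated ratio over buffer wells lacking compound which define 0%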); settings: Fluo4 calcium fluorescence, at 10 µM; hits give high values
# [2] = test system: transient receptor potential cation channel C4 beta (TRPC4), mouse; assay: activators of mouse TRPC4 channel, confirmation, cell-based, second round, Fluo4, HEK293 TRPC4beta/mu-opioid, 1 µM (AID 2461;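 active = primary screen active and over 50% activation in each of two duplicate runs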;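 for activation: 0% = wells without test compound as baseline of integrated fluorescence ratio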); settings: Fluo4 calcium fluorescence, at 1 µM; hits give high values
# [3] = test system: TRPC4 (transient receptor potential cation channel C4 beta), mouse; assay: positive allosteric modulators of mouse TRPC4, confirmation, cell-based, second round, Fluo-4, HEK293 TRPC4beta/mu-opioid, 1 µM (AID 2554;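 active = primary screen hit whose fluorescence ratio, in both repeats, exceeds the weak agonist control mean by 3 SD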); settings: DAMGO EC20, Fluo-4 calcium flux, at 1 µM; hits give high values
# [4] = test system: TRPC4 beta (transient receptor potential cation channel C4), mouse; assay: positive allosteric modulators of mouse TRPC4, confirmation, cell-based, Fluo-4, HEK293 TRPC4beta/mu-opioid (AID 2555;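 active = primary screen hit whose calcium fluorescence ratio, in both repeats, exceeds the weak agonist control mean by 3 SD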); settings: DAMGO EC20, Fluo-4 calcium flux, at 10 µM; hits give high values
# [5] = target: Short transient receptor potential channel 4 (Mus musculus) (UniProt Q9QUQ5); assay: inhibitors of mouse TRPC4 channel, confirmation, cell-based, Fluo4, HEK293 TRPC4beta/mu-opioid (AID 2636;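 active = calcium signal cut by more than 3 SD below the full-agonist control yet still positive, in both repeats and the earlier primary screen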); settings: DAMGO, Fluo4 calcium flux, at 10 µM; hits give high values
# [6] = target: Short transient receptor potential channel 4 (Mus musculus) (UniProt Q9QUQ5); assay: inhibitors of mouse TRPC4 channel, confirmation, cell-based, second round, Fluo4, HEK293 TRPC4beta/mu-opioid, 1 µM (AID 2637;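 active = calcium signal ratio cut to more than 3 SD under the fully stimulated control mean yet still positive, in both repeats and the primary screen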); settings: Fluo4 calcium flux, DAMGO, at 1 µM; hits give high values
# [7] = target: Short transient receptor potential channel 4 (Mus musculus) (UniProt Q9QUQ5); assay: TRPC4 positive allosteric modulators, dose response, cell-based, HEK293 TRPC4/mu-opioid, Fluo-4 calcium, EC20 DAMGO (AID 434941;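 active = earlier screen potentiator hit that boosts the TRPC4 ion channel at some dose, with a dose response; inactive = no potentiation, no dose response, or not a prior hit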;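 note: calcium entry triggered by an EC20 dose of DAMGO at the co-expressed mu-opioid receptor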)
# [8] = target: Short transient receptor potential channel 4 (Mus musculus) (UniProt Q9QUQ5); assay: mouse TRPC4 channel inhibitors, dose response, cell-based, HEK293 TRPC4/mu-opioid, Fluo-4 calcium (AID 434942;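 active = primary screen inhibitor hit that blocks the TRPC4 channel at some tested dose, yielding a dose curve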)
# [9] = target: Short transient receptor potential channel 6 (Mus musculus) (UniProt Q61143); assay: inhibition of mouse TRPC6 channel, confirmation, selectivity assay for TRPC4 inhibitor project, cell-based, HEK293, membrane potential dye, duplicate (AID 434948;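 active = active in primary screen and both duplicates, each dropping signal beyond three positive-control SD with fluorescence still positive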); settings: HEK293 TRPC6, membrane potential dye fluorescence, at 10 µM, stimulated with maximal-effect acetylcholine; hits give high values
# [10] = target: Short transient receptor potential channel 6 (Mus musculus) (UniProt Q61143); assay: activation of mouse TRPC6 channel, confirmation, selectivity assay for TRPC4 activator project, cell-based, HEK293, membrane potential dye, duplicate (AID 434950); settings: HEK293 TRPC6, membrane potential fluorescence, at 10 µM; hits give high values;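 for activation: 0% = buffer only wells and 100% = acetylcholine maximal-effect wells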
# [11] = target: Short transient receptor potential channel 6 (Mus musculus) (UniProt Q61143); assay: TRPC6 potentiation by TRPC4 potentiator hits, confirmation, selectivity assay for TRPC4 potentiator project, HEK293 cells, membrane potential dye, duplicate (AID 434952;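 active = compound raising the membrane signal above positive-control mean plus 3 SD in both repeats, and a primary screen hit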); settings: HEK293 TRPC6, membrane potential dye fluorescence, at 10 µM, maximal acetylcholine added after compound; hits give high values
# [12] = target: Short transient receptor potential channel 4 (Mus musculus) (UniProt Q9QUQ5); assay: calcium flux activators in TRPC4/5HT1a cells, counter-screen for TRPC4 activator project, cell-based, second counter screen, HEK293 TRPC4/5HT1a, Fluo-4 (AID 434977;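 active = calcium signal rise above buffer-control mean plus 5 SD in both duplicates, and also a hit in the primary screen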;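 for activation: plate controls were assay buffer for no effect and maximal serotonin response for full effect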); settings: Fluo-4 calcium flux, at 10 µM; hits give high values
# [13] = calcium flux inhibitors in TRPC4/5HT1a cells, confirmation, counter-screen for TRPC4 inhibitor project, cell-based, second counter screen, HEK293 TRPC4/5HT1a, Fluo-4 (AID 434978;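 active = primary screen active whose calcium signal fell more than 3 SD beyond the full-serotonin control mean in both duplicate plates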;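 note: serotonin given first at submaximal then at maximal dose after compound preincubation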); settings: Fluo-4 calcium flux, at 10 µM, serotonin added to trigger calcium flux; hits give high values
# [14] = test system: TRPC4 (mouse), co-expressed with 5HT1a in HEK293; assay: calcium flux potentiators in TRPC4/5HT1a cells, confirmation, counter-screen for TRPC4 potentiator project, cell-based, second counter screen, HEK293 TRPC4/5HT1a, Fluo-4 (AID 434979;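 active = signal rise over 3 SD above mean of control wells given weak agonist, in both repeats and first screen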); settings: Fluo-4 calcium flux, at 10 µM, serotonin added at its EC20 dose; hits give high values
# [15] = calcium flux activation in mu-opioid HEK293 cells, confirmation, counter-screen for TRPC4 activator project, cell-based, HEK293 mu-opioid receptor line (AID 449723;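 active = hit in primary screen, with calcium signal over 5 SD above buffer well mean in both duplicates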;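 note: counter screen cells carry the mu-opioid receptor alone and lack TRPC4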); settings: Fluo-4 calcium fluorescence, at 10 µM; hits give high values
# [16] = calcium flux enhancement in mu-opioid HEK293 cells, confirmation, counter-screen for TRPC4 allosteric potentiator project, cell-based, HEK293 mu-opioid receptor line (AID 449724;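 active = calcium signal rise more than 3 SD above the low-dose agonist control mean, in both duplicate plates and the primary screen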); settings: Fluo-4 calcium flux, at 10 µM, compound added before EC20 DAMGO stimulus; hits give high values
# Short transient receptor potential channel 4 (Mus musculus), sequence (Q9QUQ5 whole entry, looked up): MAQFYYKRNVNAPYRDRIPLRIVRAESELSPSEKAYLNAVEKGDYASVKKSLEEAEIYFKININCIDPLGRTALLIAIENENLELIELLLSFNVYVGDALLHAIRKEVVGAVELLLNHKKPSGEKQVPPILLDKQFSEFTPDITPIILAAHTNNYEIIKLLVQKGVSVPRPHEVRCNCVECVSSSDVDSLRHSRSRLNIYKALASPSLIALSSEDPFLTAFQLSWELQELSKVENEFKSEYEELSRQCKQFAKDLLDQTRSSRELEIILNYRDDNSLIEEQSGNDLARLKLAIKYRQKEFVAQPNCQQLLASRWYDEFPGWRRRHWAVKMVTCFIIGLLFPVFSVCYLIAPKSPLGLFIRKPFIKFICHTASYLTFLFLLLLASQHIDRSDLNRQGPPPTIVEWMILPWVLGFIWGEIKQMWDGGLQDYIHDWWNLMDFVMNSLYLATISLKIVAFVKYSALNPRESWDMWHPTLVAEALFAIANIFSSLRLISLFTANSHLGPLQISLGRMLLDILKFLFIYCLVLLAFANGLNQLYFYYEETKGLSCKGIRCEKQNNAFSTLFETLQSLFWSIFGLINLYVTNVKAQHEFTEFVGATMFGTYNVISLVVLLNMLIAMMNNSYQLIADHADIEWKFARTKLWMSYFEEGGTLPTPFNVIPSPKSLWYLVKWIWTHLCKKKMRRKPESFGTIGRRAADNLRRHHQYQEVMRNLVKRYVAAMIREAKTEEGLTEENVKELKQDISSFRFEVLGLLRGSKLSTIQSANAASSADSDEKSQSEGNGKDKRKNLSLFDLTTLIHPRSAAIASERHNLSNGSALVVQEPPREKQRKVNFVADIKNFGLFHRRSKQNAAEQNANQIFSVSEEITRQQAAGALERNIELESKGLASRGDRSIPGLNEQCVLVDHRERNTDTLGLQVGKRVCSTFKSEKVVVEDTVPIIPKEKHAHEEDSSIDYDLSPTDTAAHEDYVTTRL
# Short transient receptor potential channel 6 (Mus musculus), sequence (Q61143 whole entry, looked up): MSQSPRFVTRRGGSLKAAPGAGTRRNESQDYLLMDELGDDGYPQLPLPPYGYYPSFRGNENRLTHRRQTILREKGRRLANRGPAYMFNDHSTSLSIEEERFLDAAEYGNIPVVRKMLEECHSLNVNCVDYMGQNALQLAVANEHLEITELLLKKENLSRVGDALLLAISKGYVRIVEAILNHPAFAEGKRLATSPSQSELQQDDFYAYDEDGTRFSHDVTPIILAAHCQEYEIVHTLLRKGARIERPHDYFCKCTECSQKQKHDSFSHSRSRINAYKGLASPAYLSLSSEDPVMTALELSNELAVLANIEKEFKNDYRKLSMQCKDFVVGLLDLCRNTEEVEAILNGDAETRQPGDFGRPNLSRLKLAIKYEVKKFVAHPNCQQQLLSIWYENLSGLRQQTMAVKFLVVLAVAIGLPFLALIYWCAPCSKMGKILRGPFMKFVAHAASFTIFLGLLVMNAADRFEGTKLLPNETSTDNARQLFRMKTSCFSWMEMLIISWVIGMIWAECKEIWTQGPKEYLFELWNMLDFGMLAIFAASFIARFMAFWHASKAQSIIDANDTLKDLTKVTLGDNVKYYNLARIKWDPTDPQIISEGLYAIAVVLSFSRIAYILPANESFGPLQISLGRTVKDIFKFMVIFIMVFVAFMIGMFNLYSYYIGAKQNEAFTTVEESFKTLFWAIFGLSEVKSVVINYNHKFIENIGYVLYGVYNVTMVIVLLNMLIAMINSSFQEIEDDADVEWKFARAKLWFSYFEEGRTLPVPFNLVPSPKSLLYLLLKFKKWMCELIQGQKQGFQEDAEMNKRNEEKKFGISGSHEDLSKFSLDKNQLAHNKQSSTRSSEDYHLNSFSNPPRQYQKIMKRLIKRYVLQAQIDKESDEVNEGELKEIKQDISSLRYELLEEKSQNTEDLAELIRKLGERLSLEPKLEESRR
smiles,measurement,setting,value
O=C(COc1ccc(Br)cc1CNC1CCCC1)Nc1ccccc1,activation,[1],175% (active)
same,outcome,[2],inactive
same,outcome,[3],inactive
same,outcome,[4],inactive
same,outcome,[5],inactive
same,outcome,[6],inactive
same,outcome,[7],inactive
same,outcome,[8],inactive
same,outcome,[9],inactive
same,activation,[10],29.5% (active)
same,outcome,[11],inactive
same,outcome,[12],inactive
same,outcome,[13],inactive
same,outcome,[14],inactive
same,outcome,[15],inactive
same,outcome,[16],inactive
O=S(=O)(c1ccccc1)c1nnn2c1nc(NC1CCN(Cc3ccccc3)CC1)c1cc(Cl)ccc12,activation,[1],64% (active)
same,outcome,[2],inactive
same,outcome,[3],inactive
same,outcome,[4],inactive
same,outcome,[5],inactive
same,outcome,[6],inactive
same,outcome,[7],inactive
same,outcome,[8],inactive
same,outcome,[9],inactive
same,outcome,[10],inactive
same,outcome,[11],inactive
same,outcome,[12],inactive
same,outcome,[13],inactive
same,outcome,[14],inactive
same,outcome,[15],inactive
same,outcome,[16],inactive
O=C(NCCc1cccc(Cl)c1)c1ccc(OC2CCN(Cc3ccccn3)CC2)cc1,activation,[1],69% (active)
same,outcome,[2],inactive
same,outcome,[3],inactive
same,outcome,[4],inactive
same,outcome,[5],inactive
same,outcome,[6],inactive
same,outcome,[7],inactive
same,outcome,[8],inactive
same,outcome,[9],inactive
same,activation,[10],43.5% (active)
same,outcome,[11],inactive
same,outcome,[12],inactive
same,outcome,[13],inactive
same,outcome,[14],inactive
same,outcome,[15],inactive
same,outcome,[16],inactive
Cc1ccc(C)c(-n2cc(CNCCc3cnccn3)c(-c3ccccc3)n2)c1,activation,[1],152% (active)
same,activation,[2],54% (active)
same,outcome,[3],inactive
same,outcome,[4],inactive
same,outcome,[5],inactive
same,outcome,[6],inactive
same,outcome,[7],inactive
same,outcome,[8],inactive
same,outcome,[9],inactive
same,activation,[10],40% (active)
same,outcome,[11],inactive
same,outcome,[12],inactive
same,outcome,[13],inactive
same,outcome,[14],inactive
same,outcome,[15],inactive
same,outcome,[16],inactive
Cc1cccc(NC(=S)NCC(c2cccnc2)N(C)C)c1 (stereo not given),activation,[1],87% (active)
same,activation,[2],115% (active)
same,outcome,[3],inactive
same,outcome,[4],inactive
same,outcome,[5],inactive
same,outcome,[6],inactive
same,outcome,[7],inactive
same,outcome,[8],inactive
same,outcome,[9],inactive
same,activation,[10],33.5% (active)
same,outcome,[11],inactive
same,outcome,[12],inactive
same,outcome,[13],inactive
same,outcome,[14],inactive
same,outcome,[15],inactive
same,outcome,[16],inactive
CCN1CCN(c2c(S(=O)(=O)c3ccc(C)c(C)c3)cnc3ccc(F)cc23)CC1,activation,[1],106% (active)
same,outcome,[2],inactive
same,outcome,[3],inactive
same,outcome,[4],inactive
same,outcome,[5],inactive
same,outcome,[6],inactive
same,outcome,[7],inactive
same,outcome,[8],inactive
same,outcome,[9],inactive
same,activation,[10],50% (active)
same,outcome,[11],inactive
same,outcome,[12],inactive
same,outcome,[13],inactive
same,outcome,[14],inactive
same,outcome,[15],inactive
same,outcome,[16],inactive
CN(C)CCCN(C(=O)c1ccc(S(=O)(=O)N2CCCc3ccccc32)cc1)c1nc2ccc(F)cc2s1,activation,[1],134% (active)
same,outcome,[2],inactive
same,outcome,[3],inactive
same,outcome,[4],inactive
same,outcome,[5],inactive
same,outcome,[6],inactive
same,outcome,[7],inactive
same,outcome,[8],inactive
same,outcome,[9],inactive
same,outcome,[10],inactive
same,outcome,[11],inactive
same,outcome,[12],inactive
same,outcome,[13],inactive
same,outcome,[14],inactive
same,activation,[15],14.7% (active)
same,outcome,[16],inactive
CC(C)(C)c1ccccc1NC(=O)NC1CCN(Cc2c(F)cccc2Cl)CC1,activation,[1],121% (active)
same,outcome,[2],inactive
same,outcome,[3],inactive
same,outcome,[4],inactive
same,outcome,[5],inactive
same,outcome,[6],inactive
same,outcome,[7],inactive
same,outcome,[8],inactive
same,outcome,[9],inactive
same,activation,[10],36% (active)
same,outcome,[11],inactive
same,activation,[12],71.5% (active)
same,outcome,[13],inactive
same,outcome,[14],inactive
same,outcome,[15],inactive
same,outcome,[16],inactive
CNCCCOc1ccc2c(c1)CCC2,activation,[1],75% (active)
same,outcome,[2],inactive
same,potentiation,[3],24% (active)
same,potentiation,[4],29% (active)
same,outcome,[5],inactive
same,outcome,[6],inactive
same,outcome,[7],inactive
same,outcome,[8],inactive
same,outcome,[9],inactive
same,activation,[10],57% (active)
same,outcome,[11],inactive
same,activation,[12],16.2% (active)
same,outcome,[13],inactive
same,outcome,[14],inactive
same,outcome,[15],inactive
same,outcome,[16],inactive
COc1ccc(C(CNC(=O)c2cccc(S(=O)(=O)NCc3ccccc3)c2)N(C)C)cc1 (stereo not given),activation,[1],129% (active)
same,activation,[2],61% (active)
same,outcome,[3],inactive
same,outcome,[4],inactive
same,outcome,[5],inactive
same,outcome,[6],inactive
same,outcome,[7],inactive
same,outcome,[8],inactive
same,outcome,[9],inactive
same,activation,[10],38% (active)
same,outcome,[11],inactive
same,outcome,[12],inactive
same,outcome,[13],inactive
same,outcome,[14],inactive
same,outcome,[15],inactive
same,outcome,[16],inactive
CSCCC(NS(=O)(=O)c1ccc2c(c1)c(=O)n(C)c(=O)n2C)C(=O)NC1CCN(Cc2ccccc2)CC1 (stereo not given),outcome,[1],inactive
same,outcome,[2],inactive
same,outcome,[3],inactive
same,outcome,[4],inactive
same,outcome,[5],inactive
same,outcome,[6],inactive
same,outcome,[7],inactive
same,outcome,[8],inactive
same,outcome,[9],inactive
same,outcome,[10],inactive
same,outcome,[11],inactive
same,activation,[12],8.04% (active)
same,outcome,[13],inactive
same,outcome,[14],inactive
same,outcome,[15],inactive
same,outcome,[16],inactive
CNC[C@H](CC1CCCCC1)NC[C@H](Cc1ccccc1)NCCC12CC3CC(CC(C3)C1)C2,activation,[1],219% (active)
same,outcome,[2],inactive
same,outcome,[3],inactive
same,outcome,[4],inactive
same,outcome,[5],inactive
same,outcome,[6],inactive
same,outcome,[7],inactive
same,outcome,[8],inactive
same,outcome,[9],inactive
same,outcome,[10],inactive
same,outcome,[11],inactive
same,activation,[12],63.4% (active)
same,outcome,[13],inactive
same,outcome,[14],inactive
same,activation,[15],51.7% (active)
same,outcome,[16],inactive
CCCN(CCC)CCCNc1ccc2nnc(-c3ccc(F)cc3)n2n1,activation,[1],92% (active)
same,outcome,[2],inactive
same,outcome,[3],inactive
same,outcome,[4],inactive
same,outcome,[5],inactive
same,outcome,[6],inactive
same,outcome,[7],inactive
same,outcome,[8],inactive
same,outcome,[9],inactive
same,outcome,[10],inactive
same,outcome,[11],inactive
same,activation,[12],41.2% (active)
same,outcome,[13],inactive
same,outcome,[14],inactive
same,outcome,[15],inactive
same,outcome,[16],inactive
COc1ccc(/C=C/CN2CCCC(C(=O)c3ccc(OC)c(F)c3)C2)cc1 (stereo not given),outcome,[1],inactive
same,outcome,[2],inactive
same,outcome,[3],inactive
same,outcome,[4],inactive
same,outcome,[5],inactive
same,outcome,[6],inactive
same,outcome,[7],inactive
same,outcome,[8],inactive
same,outcome,[9],inactive
same,activation,[10],33% (active)
same,outcome,[11],inactive
same,outcome,[12],inactive
same,outcome,[13],inactive
same,outcome,[14],inactive
same,outcome,[15],inactive
same,outcome,[16],inactive
Cn1c(CN2CCN(c3cccc(Cl)c3)CC2)nc2ccccc21,activation,[1],119% (active)
same,outcome,[2],inactive
same,outcome,[3],inactive
same,outcome,[4],inactive
same,outcome,[5],inactive
same,outcome,[6],inactive
same,outcome,[7],inactive
same,outcome,[8],inactive
same,outcome,[9],inactive
same,activation,[10],49% (active)
same,outcome,[11],inactive
same,outcome,[12],inactive
same,outcome,[13],inactive
same,outcome,[14],inactive
same,outcome,[15],inactive
same,outcome,[16],inactive
